This passage reports growth results from PubChem BioAssay (NCI).

Some test systems named below: HCT-15 colon; HT29 colon; SNB-75 CNS; SNB-19 CNS; U251 CNS; PC-3 prostate; SK-MEL-5 melanoma; UACC-62 melanoma; LOX IMVI melanoma; SK-MEL-28 melanoma; SK-MEL-2 melanoma; EKVX NSCLC; SN12C renal; UO-31 renal; TK-10 renal; ACHN renal; CAKI-1 renal; CCRF-CEM leukemia; MOLT-4 leukemia; A498 renal.
What all share (assay): NCI-60 one-dose screen, 48 h (100 = growth as untreated, 0 = no growth, -100 = all killed)
Settings in all cases: 10 µM unless noted

About 83,000 compounds went through this panel and 20% of them were active in at least one assay; those are over-represented in the sample as a whole.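 A percent growth of 40 corresponds to 60% growth inhibition; 0 means no net growth; -100 means all cells died. Active threshold: below 10.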 A number with no mark means an inactive call. Active and inactive are the calls of the source.

Consider `CCCCCCNC(=O)Oc1ccc(/C(=C(\C)c2ccccc2)c2ccc(OCCN3CCCCC3)cc2)cc1`, for which the growth in the experiment with HCT-15 colon is 8.13% (active); with HT29 colon, -6.46% (active); with SNB-75 CNS, 92.5%; with SNB-19 CNS, 74.6%; in the experiment with U251 CNS it was 50.1%; with PC-3 prostate it was 47.9%. For the same compound, the growth in the experiment on SK-MEL-5 melanoma is 71.2%; in the experiment with UACC-62 melanoma it was 5.21% (active); in the experiment with LOX IMVI melanoma it was 53.9%; with SK-MEL-28 melanoma it was 48.8%; with SK-MEL-2 melanoma, 75.3%; in the experiment on EKVX NSCLC it was 77.7%. The growth in the experiment with SN12C renal was 71.4%; with UO-31 renal, 39.4%; in the experiment with TK-10 renal, 83.3%; in the experiment with ACHN renal, 90.2%; in the experiment with CAKI-1 renal it was 44.8%; in the experiment on CCRF-CEM leukemia, 60.7%. In addition, the growth in the experiment on MOLT-4 leukemia was 43.7%.
As for `COc1ccc(C(=O)Cn2c(C(=O)c3ccccc3)nc3ccccc32)cc1`, the growth with HCT-15 colon was 18.6%; in the experiment on HT29 colon it was 14.2%; in the experiment with SNB-75 CNS, -8.26% (active); in the experiment on SNB-19 CNS, 55.2%; in the experiment with U251 CNS it was 25.1%; in the experiment with PC-3 prostate it was 29.7%. Moreover, the growth in the experiment on SK-MEL-5 melanoma was -1.14% (active); in the experiment with UACC-62 melanoma it was 15.7%; in the experiment on LOX IMVI melanoma it was 43.8%; with SK-MEL-28 melanoma it was 94.2%; with SK-MEL-2 melanoma, 64.2%; with EKVX NSCLC, 71.2%. Further, the growth was 43% with SN12C renal; 32.7% in the experiment with UO-31 renal; 59.6% in the experiment with TK-10 renal; 46.1% in the experiment with ACHN renal; 24% in the experiment with CAKI-1 renal; 46.8% in the experiment on A498 renal. The growth in the experiment on MOLT-4 leukemia was 7.92% (active).
For the compound `Fc1ccc(-c2cn3c(nc4ccccc43)c(-c3ccccc3)n2)cc1`, the growth is 94% in the experiment with HCT-15 colon; 78.4% with HT29 colon; 68.9% in the experiment on SNB-75 CNS; 103% in the experiment on SNB-19 CNS; 91.5% in the experiment with U251 CNS; 85% in the experiment with PC-3 prostate. The growth in the experiment on SK-MEL-5 melanoma was 88.6%; with UACC-62 melanoma it was 78.9%; in the experiment on LOX IMVI melanoma, 106%; in the experiment with SK-MEL-28 melanoma, 185%; with SK-MEL-2 melanoma, 109%; in the experiment with EKVX NSCLC it was 108%. The growth in the experiment on SN12C renal is 89.2%; with UO-31 renal, 80.4%; in the experiment with TK-10 renal, 113%; in the experiment on ACHN renal, 92.7%; in the experiment on CAKI-1 renal, 84.9%; in the experiment on A498 renal it was 111%. Also, the growth in the experiment with MOLT-4 leukemia is 92.4%.
On to `O=C(/C(=C\c1ccc([N+](=O)[O-])cc1)S(=O)Cc1ccc(F)cc1)c1ccc(F)cc1` (centres undefined), for which the growth in the experiment on HCT-15 colon was 2.57% (active); in the experiment on HT29 colon, -55% (active); in the experiment with SNB-75 CNS it was 72.1%; in the experiment with SNB-19 CNS, 41%; with U251 CNS, 10.3%; in the experiment with PC-3 prostate it was 7.46% (active). Moreover, the growth in the experiment on SK-MEL-5 melanoma was 76.7%; with UACC-62 melanoma it was -22.4% (active); in the experiment on LOX IMVI melanoma, -52.1% (active); in the experiment on SK-MEL-28 melanoma, 23.2%; in the experiment on SK-MEL-2 melanoma, 78%; in the experiment on EKVX NSCLC it was 84.2%. The growth with SN12C renal is -43.7% (active); in the experiment on UO-31 renal, -39% (active); with TK-10 renal, 25.8%; in the experiment with ACHN renal, -7.56% (active); in the experiment on CAKI-1 renal it was 44.3%; in the experiment on CCRF-CEM leukemia, 0.265% (active). In addition, the growth with MOLT-4 leukemia was 5.93% (active).
Regarding `NS(=O)(=O)c1ccc(CCN2C(=O)C3C(C2=O)C2(Cl)C(Cl)=C(Cl)C3(Cl)C2(Cl)Cl)cc1` (centres undefined), the growth with HCT-15 colon was 90.5%; in the experiment with HT29 colon it was 85.8%; in the experiment with SNB-75 CNS it was 88%; with SNB-19 CNS, 101%; with U251 CNS, 104%; with PC-3 prostate, 42.3%. The growth with SK-MEL-5 melanoma was 92.9%; in the experiment with UACC-62 melanoma, 75.2%; with LOX IMVI melanoma, 92.1%; in the experiment with SK-MEL-28 melanoma, 108%; in the experiment with SK-MEL-2 melanoma it was 99%; with EKVX NSCLC it was 93%. Moreover, the growth was 99.9% in the experiment on SN12C renal; 85.8% with UO-31 renal; 110% in the experiment on TK-10 renal; 111% with ACHN renal; 71.7% in the experiment on CAKI-1 renal; 114% in the experiment with A498 renal. Also, the growth in the experiment on CCRF-CEM leukemia is 49.6%; with MOLT-4 leukemia it was 88.3%.
Take `CCCCOc1ccc(/C(C)=N/Nc2cc(C)nc3ccc(Br)cc23)cc1`: the growth with HCT-15 colon is 7.75% (active); in the experiment on HT29 colon, 45.1%; in the experiment on SNB-75 CNS, 103%; with SNB-19 CNS, 91.9%; in the experiment on U251 CNS, 31.9%; in the experiment with PC-3 prostate it was 80.3%. Moreover, the growth with SK-MEL-5 melanoma is 96.7%; with UACC-62 melanoma it was 98.5%; in the experiment with LOX IMVI melanoma it was 33.9%; with SK-MEL-28 melanoma, 106%; in the experiment with SK-MEL-2 melanoma, 108%; with EKVX NSCLC it was 88.2%. Further, the growth is 82.5% in the experiment on SN12C renal; 67.7% in the experiment on UO-31 renal; 112% with TK-10 renal; 103% with ACHN renal; 82.9% in the experiment on CAKI-1 renal; 64.6% in the experiment with CCRF-CEM leukemia. Moreover, the growth in the experiment on MOLT-4 leukemia was 83.5%.
`O=[N+]([O-])c1ccc(NC(=S)N/N=C/c2cc3ccccc3n3nnnc23)cc1`: the growth in the experiment on HCT-15 colon was 27.3%; in the experiment on HT29 colon it was 99.8%; in the experiment with SNB-75 CNS it was 58.2%; in the experiment on SNB-19 CNS, 29.8%; in the experiment with U251 CNS, 30.2%; in the experiment with PC-3 prostate, 34.5%. In addition, the growth in the experiment with SK-MEL-5 melanoma is 71%; in the experiment on UACC-62 melanoma, 65.4%; with LOX IMVI melanoma it was 39.2%; in the experiment with SK-MEL-28 melanoma it was 79%; in the experiment with SK-MEL-2 melanoma it was 49.3%; in the experiment with EKVX NSCLC, 36.6%. For the same compound, the growth is 58.5% in the experiment with SN12C renal; -1.57% (active) in the experiment with UO-31 renal; 56.8% in the experiment on TK-10 renal; 29.9% in the experiment on ACHN renal; 25.4% with CAKI-1 renal; 11.3% with CCRF-CEM leukemia. Besides, the growth with MOLT-4 leukemia was 20.4%.
